Laboratory results taken from PubChem BioAssay.

Legend:
Test in all cases: inhibition of PEG-3 promoter-driven reporter – cell-based, HeLa, luciferase, CREF/GAPDH counter-screen panel, dose response (AID 624167)
[1] = molecular target: PEG-3 (UniProt Q6IN02); conditions: CREF/GAPDH counter-screens; HeLa PEG-Prom luciferase reporter, overnight, run 1, dose range 1, at 100 µM (top of the series) unless noted
[2] = molecular target: PEG-3 (UniProt Q6IN02); conditions: CREF/GAPDH counter-screens; HeLa PEG-Prom luciferase reporter, overnight, run 2, dose range 1, at 100 µM (top of the series) unless noted
[3] = tested on: Rat fibroblasts (CREF); conditions: CREF/GAPDH counter-screens; run 1, dose range 1, at 100 µM (top of the series)
[4] = tested on: Rat fibroblasts (CREF); conditions: CREF/GAPDH counter-screens; run 2, dose range 1, at 100 µM (top of the series)

Sequence of PEG-3 (Q6IN02 whole entry, looked up): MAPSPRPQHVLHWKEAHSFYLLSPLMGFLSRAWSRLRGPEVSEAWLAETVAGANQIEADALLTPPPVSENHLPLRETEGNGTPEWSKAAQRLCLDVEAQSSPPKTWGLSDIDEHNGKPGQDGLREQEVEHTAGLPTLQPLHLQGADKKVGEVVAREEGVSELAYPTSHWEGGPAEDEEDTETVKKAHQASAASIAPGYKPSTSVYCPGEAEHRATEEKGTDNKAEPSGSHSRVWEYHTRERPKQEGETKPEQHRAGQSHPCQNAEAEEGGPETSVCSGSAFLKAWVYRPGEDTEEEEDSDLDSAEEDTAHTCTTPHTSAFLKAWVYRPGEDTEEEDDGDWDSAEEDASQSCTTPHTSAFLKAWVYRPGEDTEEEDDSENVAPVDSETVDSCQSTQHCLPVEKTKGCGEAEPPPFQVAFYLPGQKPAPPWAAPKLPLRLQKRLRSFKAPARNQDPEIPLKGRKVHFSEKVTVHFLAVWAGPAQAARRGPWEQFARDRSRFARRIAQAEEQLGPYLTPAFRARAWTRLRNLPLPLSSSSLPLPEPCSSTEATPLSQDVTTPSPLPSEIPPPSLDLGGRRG

| SMILES | inhibition [1] [%] | inhibition [2] | inhibition [3] [%] | inhibition [4] [%] |
| --- | --- | --- | --- | --- |
| CCCCN(C)C(=O)c1ccc(Nc2nc(C(N)CCc3ccccc3)cs2)nc1 (configuration not stated) | 98.6 | 94.6% | – | – |
| CN1Cc2c(N3CCOCC3)nc3sc(C(=O)c4ccc(Br)cc4)c(N)c3c2CC1(C)C | 99 | 101% | – | – |
| CC1(C)CC(NC(=O)c2cccc(S(=O)(=O)N(Cc3ccccc3)c3ccccc3)c2)CC(C)(C)N1 | 101 | 102% | – | – |
| NCCc1c(-c2ccccc2)n(-c2ccccc2)c2ccccc12 | 97.5 | 102% | – | – |
| CN(C)CCNc1ccc(CO)c2oc3ccc(O)cc3c(=O)c12 | 99.1 | 101% | – | – |
| CCC(=O)NC(c1cccs1)c1cc([N+](=O)[O-])c2cccnc2c1O (configuration not stated) | 100 | 101% | – | – |
| Cc1nc(C)c(C(=O)N/N=C/c2cc(Br)ccc2O)s1 | 101 | 101% | 52.7 | 46.2 |
| O=C(Nc1nc2cc3c(cc2s1)OCCO3)C1=COCCO1 | 99.1 | 98% | 95.3 | 97 |
| O=c1oc2ccccc2cc1-c1cn2ccccc2n1 | 92.7 | 94.2% | 94.6 | 93.7 |
| CCCC(=O)NC(c1ccccc1)c1ccc2cccnc2c1O (configuration not stated) | 36.8 | 71% [run 2, dose range 1, at 25 µM] | 59 | 44.9 |
| CCc1ccc(/C=C2\SC(=S)N(CCCC(=O)NC3=NCCS3)C2=O)cc1 | 96 | 77.5% | 0.087 | 7.65 |
| CCCS(=O)(=O)c1cnc(C2COc3ccccc3O2)nc1N (configuration not stated) | 96.2 | 94.6% | 89.5 | 87.6 |
| CC(=O)c1ccc(-c2cnc3c(NC=O)cc(-c4ccccc4Oc4ccccc4)cn23)cc1 | 38.3 | 56.6% | -25.1 | 94.9 |
| COc1cc(SC)ccc1C(=O)Nc1ncc(C)s1 | 95.5 | 98.2% | 97.8 | 97.3 |
| O=[N+]([O-])c1ccc(-c2ccc(/C=N/Nc3nc(NCc4ccccc4)nc(N4CCOCC4)n3)o2)cc1 | 99.5 | 91.5% | 97.5 | 96.9 |
| O=C(/C=C/c1ccccc1)Nc1cccc(C(=O)O)c1 | 99 | 97.4% | 96.8 | 95.7 |
| S=C(NN=C(c1ccccc1)c1ccccn1)N(Cc1ccccn1)Cc1ccccn1 | 102 | 102% | 97.9 | 98 |
| CC1CCN(c2ccc(-c3cccs3)nn2)CC1 | 90.2 | 97.2% | 96.1 | 96.2 |
| CCc1ccc(/C=C2\SC(=S)N(CCCC(=O)Nc3ccccn3)C2=O)cc1 | 92.7 | 81% | -3.09 | 94.6 |
| CCC(c1ccc(O)c(O)c1)C(CC)c1ccc(O)c(O)c1 (configuration not stated) | 102 | 101% | 100 | 97.1 |
| Cc1nc(-c2ccc(NC(=O)c3ccco3)cc2)cs1 | 98.9 | 99.3% | 93.3 | 95.8 |
| COc1cccc(-c2sc3ccccc3c2-c2ccc(OCCN(C)C)cc2)c1 | 99.6 | 98.6% | 98.7 | 99.3 |
| C=CCn1c(C)cc(C(=O)COc2ccc(C)nc2[N+](=O)[O-])c1C | 61.3 | 43.4% | 42.2 | 46.5 |
| O=C(Nc1cccc(C(=O)O)c1)Nc1ccc2c(c1)OCO2 | 95.9 | 94.8% | 84.8 | 85.5 |
| COc1ccccc1C(=O)Nc1nc2ccccc2[nH]1 | 99.2 | 102% | 100 | 99.5 |
| COc1ccc(-n2cc(-c3ccccc3)c3c(N4CCOCC4)ncnc32)cc1 | 94.2 | 101% | 69.3 | 67.2 |

| SMILES | inhibition [1] [%] | inhibition [2] | inhibition [3] [%] | inhibition [4] [%] |
| --- | --- | --- | --- | --- |
| O=C(O)c1ccc(N/N=C/c2ccc3c(c2)OCO3)cc1 | 98 | 102% | 67.2 | 62.5 |
| Cc1ccc(C(=O)Nc2cnc3ccccc3c2)cc1 | 91.5 | 98% | 83.4 | 77.7 |
| O=C(Nc1ccccc1)c1nc[nH]c1C(=O)NCCCCCCNC(=O)c1[nH]cnc1C(=O)Nc1ccccc1 | -14.1 | 24.2% | -4.97 | -1.9 |
| CCCCC(=O)NC(c1ccccc1)c1ccc2cccnc2c1O (configuration not stated) | 90.4 | 93.6% | -26 | -7.89 |
| CC(C)CC(=NNC(=O)c1ccncc1)c1cc(Cl)ccc1O | 76.9 | 93.6% [run 2, dose range 1, at 50 µM] | 73.9 | 81.7 |
| c1ccc(-c2nc(-c3ccccn3)no2)cc1 | 89.5 | 91.1% | 98 | 98.3 |
| CCCSc1ccc2nc(-c3ccccc3)cn2c1 | 98.4 | 98.8% | 92.4 | 95.7 |
| Clc1ccccc1/C=C/c1nc(-c2ccccn2)no1 | 87.3 | 96.5% | 89.2 | 76.1 |
| O=C(COc1ccc(Cl)cc1Cl)Nc1ccccn1 | 94 | 98.4% | 101 | 99.7 |
| COC1=C(Br)C(=O)c2ncccc2C1=O | 99.3 | 98.6% | 95.3 | 97.8 |
| O=C(Nc1cc(S(=O)(=O)N2CCOCC2)ccc1Cl)c1cc([N+](=O)[O-])ccc1Cl | 98.9 | 98.9% | 85.8 | 98.1 |
| O=C(O)c1ccc(N/N=C/c2ccc3nccnc3c2)cc1 | 101 | 102% | 58.2 | 45.3 |
| CC(=O)NC(c1ccc(Cl)cc1)c1ccc2cccnc2c1O (configuration not stated) | 97.5 | 88.3% | 4.58 | 23 |
| Cc1ccccc1CNC(=O)C1CCCN(c2nnc(C)c3c(C)n(-c4ccccc4)nc23)C1 (configuration not stated) | 99 | 101% | 98.3 | 99.4 |
| Oc1c(Br)cc(Br)c2cccnc12 | 81.8 | 71% | 88.2 | 94.5 |
| Cc1ccc(C(=O)Nc2nc3ccccc3[nH]2)cc1 | 89.8 | 88.1% | 99.2 | 98.7 |
| O=C1C(Cl)=C(Nc2ccccc2)C(=O)c2ccccc21 | 102 | 101% | 96.9 | 99.8 |
| O=C(OCC(F)(F)F)c1cccc(COc2ccc3ccccc3c2)c1 | 96.5 | 92.4% | 86.6 | 85.7 |
| O=C(N/N=C/c1cc([N+](=O)[O-])ccc1O)c1ccc(COc2ccc3c(c2)CCC3)o1 | 52.4 | 95.1% [run 2, dose range 1, at 25 µM] | 29.5 | 55.1 |
| CCN(CC)S(=O)(=O)c1cccc(C(=O)N/N=C(\C)c2ccc(O)cc2O)c1 | 27.3 | 69.6% | 43.3 | 47.7 |
| CN(C)S(=O)(=O)c1ccc(-c2csc(N/N=C/c3ccc(O)cc3)n2)cc1 | 99.1 | 101% | 97.4 | 98.8 |
| Cc1oc(-c2ccc3c(c2)OCCO3)cc1C(=O)O | 101 | 99.2% | 84.4 | 81.3 |
| NC(Cc1ccc(F)cc1)c1csc(Nc2cc(Oc3ccccc3)ncn2)n1 (configuration not stated) | 102 | 101% | 95.3 | 94.1 |
| Cc1ccc(/C=C2\SC(=S)N(CCCC(=O)Nc3ccccn3)C2=O)cc1 | 88 | 94.2% | -11.8 | -1.96 |
| COc1cc(C(=O)N/N=C(\c2ccccc2)c2ccccn2)cc(OC)c1OC | 72.6 | 74.9% | 72.1 | 63.3 |
| CCCCC(=O)NC(c1ccc(OC)cc1)c1ccc2cccnc2c1O (configuration not stated) | 73.4 | 80.2% | 35.2 | 28.7 |

| SMILES | inhibition [1] [%] | inhibition [2] | inhibition [3] [%] | inhibition [4] [%] |
| --- | --- | --- | --- | --- |
| Cc1cc(S(=O)(=O)c2ccc(Cl)cc2)nc(S(=O)(=O)c2ccc(Cl)cc2)c1C#N | 99.1 | 101% | 98.2 | 98.8 |
| Cc1cc(C(=O)Nc2cccc(C(=O)O)c2)oc1C | 88.1 | 85.8% | 49.8 | 52.7 |
| CC1CCCN(c2ncnc3c2cnn3-c2ccc(Cl)cc2)C1 (configuration not stated) | 98.9 | 98% | 94 | 96.6 |
| Cc1ccc(-n2[nH]c(=O)c(-c3ccccn3)c2C)cc1 | 94.8 | 90.3% | 86.5 | 87.2 |
| CCCCCCN1C=C/C(=C\C=C(C#N)C#N)c2ccccc21 | 54.3 | 78.7% | 43.7 | 89.7 |
| CCOc1ccc(OCc2cccc(C(=O)O)c2)cc1 | 91.5 | 91.5% | 96.6 | 97.5 |
| CCc1ccn2cc(-c3ccc4c(c3)OCO4)nc2c1 | 96 | 89.2% | -17.6 | 97.5 |
| COc1ccc(CCN2C(=O)C=CC2=O)cc1OC | 102 | 101% | 99.5 | 98.6 |
| CN=c1sc2c(n1C)C(=O)c1ccccc1C2=O | 101 | 98.9% | 97.8 | 98.9 |
| CN=c1scc(-c2ccccc2F)n1/N=C/c1ccc[nH]1 | 98.7 | 99.8% | 100 | 100 |
| CN(C)c1ccc(/C=C/c2ccc3c4ccccc4ccc3[n+]2-c2ccccc2)cc1 | 99.3 | 98.8% | 101 | 100 |
| O=C(COc1ccc2c(c1)CCC2)Nc1ccccn1 | 98.8 | 94.2% | 97.5 | 94.5 |
| Nc1ccc(-c2nc3ccc(C(=O)O)cc3s2)cc1 | 98.2 | 98.9% | 89.1 | 90.5 |
| COc1ccc(C(=O)NNC(=O)c2ccccn2)cc1 | 102 | 95.9% | 100 | 98.5 |
| O=C(CNCCC1=CCCCC1)Nc1ccc(N2CCCCCC2)cc1 | 102 | 102% | 99.4 | 100 |
| COc1cc(NS(C)(=O)=O)ccc1Nc1c2ccccc2nc2ccccc12 | 102 | 99.2% | 86.1 | 95.2 |
| COCCCNC(=O)c1ccc(Cn2c(=O)c3ccccc3n(Cc3ccccc3C#N)c2=O)cc1 | 63.4 | 64% | 40.3 | 38.4 |
| O=c1cc(-c2ccc(O)cc2)oc2ccc3ccccc3c12 | 99.4 | 101% | 98.1 | 97.1 |
| Cc1ccc(/C=C2\SC(=S)N(CCCC(=O)NNC(=O)c3ccccc3O)C2=O)cc1 | 81.6 | 73.5% | 10.1 | 11 |
| Cc1cccc(C)c1NC(=O)c1nc(S(=O)(=O)Cc2ccccc2)ncc1Cl | 102 | 101% | 99.2 | 99 |
| O=C(N/N=C/c1c(O)ccc2ccccc12)c1ccc(CO)nc1 | 51.6 | 60.4% | 54 | 47.6 |
| CN(C)CC1CCC/C(=C\c2ccc(OC(=O)c3ccc(Cl)cc3)cc2)C1=O (configuration not stated) | 97.7 | 99% | 51.4 | -21.7 |
| COc1cccc2nc3c(C(=O)NCCN(C)C)cccc3cc12 | 98.9 | 101% | 98 | 95.2 |
| COc1cc(Nc2c3ccccc3nc3ccccc23)cc(OC)c1OC | 102 | 102% | 92.9 | 72.1 |
